HCMV inh: human cytomegalovirus inhibition; HFF cells, HCMV-luciferase reporter, 72 h; stronger effect = lower value; activity change, negative = inhibition, % at 57.5 µM; hit rate 4.5% among 410,000; in the data active means activity change below about -60%; inconclusive means no clear call, values can overlap the other calls; inactive means above about -39%; further: on the % scale 0 is the no-effect control and ±100 the full control effect
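Steps: HFFs plated, 16 h 37C; compounds added; HCMV-luciferase added to MOI 1 PFU/cell; 72 h 37C; OneGlo reagent, 5 min room temperature; luminescence read, normalized to controls.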
Pf growth 48h: inhibits P. falciparum growth in the first generation, 48 h; P. falciparum luciferase growth in erythrocytes, 48 h; Potency, µM (series often up to 28.7 µM), for inactives: at the top dose activity change, negative = inhibition, actives largely listed as inhibitors; hit rate 5.9% among 310,000; AID 504832; further: potency means the concentration at half of the fitted maximal effect; on the % scale 0 is the no-effect control and ±100 the full control effect
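Read-out is firefly luciferase luminescence from an integrated reporter in P. falciparum, so falling signal marks reduced parasite growth. Infected erythrocytes were at 2% hematocrit and 0.1% parasitemia (final) in Albumax-supplemented RPMI 1640.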
HCV inh: inhibitors of hepatitis C virus infection | Huh7.5.1 HCVcc-Cre infection, luciferase reporter, 44 h | Potency, µM (doses to about 41.8 µM), inactives show top-dose activity change, negative = inhibition, usual class: inhibitors | hit rate 3.4% among 340,000 | AID 651820; further: potency means the concentration at half of the fitted maximal effect; on the % scale 0 is the no-effect control and ±100 the full control effect
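Infectious HCV cell culture screen: compound-treated cells (1,000/well, pre-plated 4 h) are infected with HCVcc-Cre at roughly 0.5 moi and grown 44 h. Infection is quantified by luciferase signal after 15 min substrate incubation at room temperature.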
Shiga inhibitor: blocks Shiga toxin action in Vero cells; Vero cells, Shiga toxin protein synthesis inhibition reporter; inhibition, % at 38.7 µM; hit rate 9.2% among 290,000; AID 2315; in the data active means inhibition mostly above about 28%, no sharp cut-off; inactive means mostly below about 43%; further: 0% is about no effect
Pf growth 96h: inhibits malaria parasite growth, 96 h; P. falciparum luciferase reporter growth, 96 h; Potency, µM (doses to about 28.7 µM), for the others: at the top dose activity change, negative = inhibition, most hits filed as inhibitors; hit rate 6.9% among 320,000; further: potency means the concentration at half of the fitted maximal effect; on the % scale 0 is the no-effect control and ±100 the full control effect
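Delayed-death screen, second-generation endpoint: infected erythrocytes, 2% hematocrit, 0.05% parasitemia final; 96 hours at 37 C, 5% CO2; luciferase detection reagent; luminescence decrease equals reduced growth.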
Cycloheximide cs: affects cycloheximide protein synthesis inhibition readout, counter-screen. hit rate 12% among 300,000. max response, %. AID 2314. cell reporter, cycloheximide protein synthesis inhibition counterscreen; in the data active means max response mostly above about 13%, no sharp cut-off; inactive means mostly below about 14%; further: read at 38.3 µM for the half of the compounds with a filed dose; 0% is about no effect
An asterisk follows results filed as active; [ ] = another dose, or the depositor's remark. Compounds with a hit are over-represented: about 21% of the library has one in this group of screens. Unless noted, the call rests on the fitted dose curve; in most records, active means well fitted inhibition curve with a large enough effect; inconclusive means small, poorly fitted or top-dose-only effect, or another doubt; inactive means no such curve, though single readings can be large or run the other way.

For COC(=O)c1cn(C(=O)c2ccccc2Cl)c2ccccc12 the results were HCMV inh -64.1*, Pf growth 48h -2.6%, HCV inh inconclusive, Shiga inhibitor 1.9, Pf growth 96h 474.2% and Cycloheximide cs -1.2.
COc1cc(CNc2ncnc3c2[nH]c2ccc(C)cc23)cc(OC)c1 was read as HCMV inh -65.4*, Pf growth 48h inconclusive, HCV inh inconclusive, Shiga inhibitor -3.2, Pf growth 96h inconclusive and Cycloheximide cs -0.9.
COCCNC(=S)Nc1ccc(Cl)c(Cl)c1 was read as HCMV inh inconclusive, Pf growth 48h 12.8%, HCV inh 3.5%, Shiga inhibitor 5.5, Pf growth 96h inconclusive and Cycloheximide cs 14.6*.
`Cc1nc2ccc(Br)cn2c1C(=O)N/N=C\c1ccccc1[N+](=O)[O-]` gave HCMV inh -13.7, Pf growth 48h 47.0%, HCV inh 2.0%, Shiga inhibitor -10.7, Pf growth 96h inconclusive and Cycloheximide cs 31.6.
For CCn1cc(CN2CCCC(CNS(=O)(=O)c3cccc4cccnc34)C2)cn1 (stereo not given) the results were HCMV inh -35.9, Pf growth 48h 9.9%, HCV inh -14.3%, Shiga inhibitor -12.9, Pf growth 96h -14.7% and Cycloheximide cs 1.5.
For COc1ccc(-n2cnc3scc(-c4ccccc4)c3c2=O)cc1 the results were HCMV inh -12.7, Pf growth 48h 30.7%[5.75 µM], HCV inh inconclusive, Shiga inhibitor -15.6, Pf growth 96h 47.1% and Cycloheximide cs 5.0.
Screening O=C(CCc1ccccc1Cl)Nc1cc2c(cc1C(=O)O)OCCCO2 returned HCMV inh 199.1, Pf growth 48h 25.8%, HCV inh 19.5% and Pf growth 96h 8.5%.
`Cc1ccc2nc(-c3ccc(NC(=O)CCS(=O)(=O)c4ccccc4)cc3)sc2c1` gave HCMV inh -71.2*, Pf growth 48h 10.2%, HCV inh inconclusive, Shiga inhibitor 64.9*, Pf growth 96h inconclusive and Cycloheximide cs 47.0*.
Screening CCCCCn1c(N)c(C(=O)NCCN2CCOCC2)c2nc3ccccc3nc21 returned HCMV inh -39.6, Pf growth 48h inconclusive, HCV inh -4.5%, Shiga inhibitor -2.0, Pf growth 96h inconclusive and Cycloheximide cs 6.0.
`Fc1cccc(/C=N/Nc2nncc3ccccc23)c1` gave HCMV inh 200.8, HCV inh 3.5%, Shiga inhibitor 85.5*, Pf growth 96h 261.2% and Cycloheximide cs 56.5*.
CCOc1ccccc1NC1(c2ccccc2)C(=O)c2ccccc2C1=O was read as HCMV inh 7.6.
Screening COc1ccc(C2=NN(C(=O)CCC(=O)O)C(c3ccc(OC)cc3)C2)cc1 (stereo not given) returned HCMV inh 38.0, Pf growth 48h -9.5%, HCV inh 13.9%, Shiga inhibitor 6.7, Pf growth 96h inconclusive and Cycloheximide cs -1.8.
Screening CCCCNC(=O)C[C@@H]1C[C@@]2(C(=O)OCC)CCCC=C2N(Cc2ccccc2)C1=O returned HCMV inh -3.0.
For COc1ccc(C2C=C(c3ccc(C)cc3)Nc3ncnn32)cc1 (stereo not given) the results were HCMV inh -26.6, Pf growth 48h 11.7µM*, HCV inh -8.5%, Shiga inhibitor 18.2, Pf growth 96h -4.2%[5.75 µM] and Cycloheximide cs 14.3.
For COc1cccc(NC(=O)[C@H](Cc2ccccc2)NC(=O)[C@@H]2Cc3ccccc3CN2)c1 the results were HCMV inh 3.6, Pf growth 48h inconclusive, HCV inh -10.7%, Shiga inhibitor 41.4, Pf growth 96h 46.7% and Cycloheximide cs 25.7*.
Screening COc1ccc(OCC(=O)N2CCN(c3nnc(-c4ccccc4)c4ccccc34)CC2)cc1 returned HCMV inh 15.1, Pf growth 48h inconclusive, HCV inh 17.8µM*, Shiga inhibitor -3.8, Pf growth 96h 1.85µM* and Cycloheximide cs 1.1.

Compound activity deposited in PubChem by National Center for Advancing Translational Sciences (NCATS).
